The values that follow come from the supplement of paper PMC3616981.

Compound in this experiment: CC(C)c1cccc(C(C)C)c1N1C(=O)c2ccc(O)cc2C1=O
As to the kind of experiment: reporter fold induction vs vehicle; higher = higher reporter activity. As for the experimental part: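 Attagene multiplexed transcription-factor reporter assay (48 cis response elements and 25 trans nuclear-receptor constructs) treated with 5HPP-33 at 8 concentrations (0.091–200 µM). The response is fold induction of reporter activity relative to vehicle control. Cell line and time not stated in the paper; tested in ToxCast Phase II for this study.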

Take PPARa_TRANS: the reporter fold induction (0.091 µM) was 1.19; the reporter fold induction (0.274 µM) came to 1.13; the reporter fold induction (0.823 µM) came out at 0.988; the reporter fold induction (2.469 µM) is 0.988; the reporter fold induction (7.407 µM) was found to be 0.912; the reporter fold induction (22.22 µM) amounted to 0.775. For the same target, the reporter fold induction was found to be 0.936 (66.67 µM) and 0.812 (200 µM).
As to ERa_TRANS, the reporter fold induction runs as follows: (0.091 µM) 1.72; (0.274 µM) 2.62; (0.823 µM) 4.32; (2.469 µM) 5.19; (7.407 µM) 4.48; (22.22 µM) 4.97. Further, the reporter fold induction is, setting by setting: (66.67 µM) 2.96; (200 µM) 1.06.
Myb_CIS: the reporter fold induction is, setting by setting: (0.091 µM) 0.995; (0.274 µM) 0.98; (0.823 µM) 1.02; (2.469 µM) 0.983; (7.407 µM) 0.998; (22.22 µM) 0.979. Moreover, the reporter fold induction came to 1.03 (66.67 µM) and 1.13 (200 µM).
Regarding TCF_b_cat_CIS, the reporter fold induction is, setting by setting: (0.091 µM) 1.06; (0.274 µM) 0.944; (0.823 µM) 1.13; (2.469 µM) 1.06; (7.407 µM) 0.839; (22.22 µM) 0.671. For the same target, the reporter fold induction came out at 0.77 (66.67 µM) and 0.204 (200 µM).
In the case of NURR1_TRANS, the reporter fold induction (0.091 µM) is 1.09; the reporter fold induction (0.274 µM) was 1.26; the reporter fold induction (0.823 µM) came out at 1.01; the reporter fold induction (2.469 µM) stood at 1.05; the reporter fold induction (7.407 µM) worked out at 1.08; the reporter fold induction (22.22 µM) was determined as 0.976. Moreover, the reporter fold induction (66.67 µM) was 0.934 and the reporter fold induction (200 µM) is 1.2.
